Results: PubChem BioAssay AID1259421 (Broad Institute, 2018)
Where “and” joins values, the source holds several entries; their conditions need not be identical. Equal entries are not always repeated. Screen size: about 6,400 compounds; about 610 (9.5%) were called active. The sample holds actives, similar compounds and a random draw of the others, so the mix is not that of the screen. Rule as the data show it: active = activity change below about -70%; inconclusive = no clear call, values can overlap the other calls; inactive = above that. Where a structure was tested more than once in an assay, its records may differ in their call. *1 amine or outer side, *2 acyl side, *3 side chain or, on linkers, in order; H or OH if unused. Where a SMILES comes first, the peptide text is derived from it. Bridges are numbered along the chain shown (N, C = ends). [ ]: non-standard residue; d: D form. The star is where a group is joined. ξ: configuration not given here. pTerphenylCO(4''-OnC5H11) = CCCCCOc1ccc(-c2ccc(-c3ccc(C(=O)*)cc3)cc2)cc1; ξOrn(4,5-diOH) = O=C(C(CC(O)C(O)N[*:3])N[*:1])[*:2]; ξhTyr(βξ-OH,γξ-OH) = NC(C(=O)O)C(O)C(O)c1ccc(O)cc1; ξPro(3ξ-OH,4ξ-Me) = CC1CNC(C(=O)O)C1O; Heptanoyl(6-Me) = CC(C)CCCCC(=O)*; Hyp = O=C(O)[CH]1C[CH](O)CN1; ξDab = NCCC(N)C(=O)O; ξT = CC(O)C(N)C(=O)O

Experiment: Toxoplasma gondii ME49Luc growth in HeLa cells, luciferase, no IFN-y, primary screen (AID 1259421)
Conditions: T. gondii ME49Luc in HeLa, 72 h, stronger effect = lower value, concentration not given here

Structure (SMILES) | activity change, negative = inhibition
CN1CCN(C2CCN(C(=O)Nc3cc(Oc4ccc(NC(=O)C5(C(=O)Nc6ccc(F)cc6)CC5)c(F)c4)ccn3)CC2)CC1 | -66.6% (inactive)
CC1=C(/C=C/C(=C/C=C/C(C)=C/C(=O)O)c2ccc(C)cc2)C(C)(C)CCC1 | 20.2% (inactive)
C=CC(=O)Nc1cc2c(Nc3ccc(F)c(Cl)c3)ncnc2cc1C#CC(C)(C)N1CCN(C)CC1 | -57.7% (inactive)
Nc1nc2c(ncn2CCC(CO)CO)c(=O)[nH]1 | 11.1% (inactive)
CCOC(=O)/C(=N/O)c1csc(N)n1 | 7.65% (inactive)
COCCOc1ccc(N2CCN(CCn3ncc4c3nc(N)n3nc(-c5ccco5)nc43)CC2)cc1 | -6.85% (inactive)
Cc1ccc(NC(=O)c2ccc(CN3CCN(C)CC3)cc2)cc1Nc1nccc(-c2cccnc2)n1 | 3.71% (inactive) and 10.8% (inactive) and -1.32% (inactive)
CCCCS(=N)(=O)CC[C@H](N)C(=O)O (some centres not stated) | 0.306% (inactive)
COC(=O)Nc1nc2ccc(C(=O)c3cccs3)cc2[nH]1 | -78.8% (active) and -71.2% (active)
Cc1c(N(C)C)c(=O)n(-c2ccccc2)n1C | 13% (inactive)
CC[C@@H](CO)Nc1nc(NCc2ccccc2)c2ncn(C(C)C)c2n1 | -3.07% (inactive)
Cc1ccc(S(N)(=O)=O)cc1 | 13.5% (inactive)
Cc1nn(-c2ccccc2)c(C)c1/C=N/N1CCN(Cc2ccccc2)CC1 | 7.74% (inactive) and 0.523% (inactive)
COC(=O)C[C@H]1C(C)(C)C(=O)[C@@H]2CC3C4=CC(=O)O[C@@H](c5ccoc5)[C@]4(C)CCC3[C@@]1(C)C2=O (some centres not stated) | 6.27% (inactive)
O=C(O)c1cccnc1Nc1cccc(C(F)(F)F)c1 | 5.33% (inactive) and 7.04% (inactive)
COc1c(N2CCNC(C)C2)c(F)cc2c(=O)c(C(=O)O)cn(C3CC3)c12 (configuration not stated) | 7.25% (inactive) and -78% (active)
O=c1c2ccccc2nc2n1CCc1c-2[nH]c2ccccc12 | 249% (inactive)
C[C@@H]1CC2C3CCC4=CC(=O)C=C[C@]4(C)[C@@]3(F)[C@@H](O)C[C@]2(C)[C@H]1C(=O)CO (some centres not stated) | -13.5% (inactive) and -8.09% (inactive)
CC(=O)c1c(O)cc(O)cc1O | 6.7% (inactive)
C=C(C)[C@@H]1CC[C@]2(C(=O)O)CC[C@]3(C)[C@H](CC[C@@H]4[C@@]5(C)CC[C@H](OC(=O)CC(C)(C)C(=O)O)C(C)(C)[C@@H]5CC[C@]43C)[C@@H]12 | -18.2% (inactive)
CNC(=O)c1c(F)cccc1Nc1nc(Nc2cc3c(cc2OC)CCN3C(=O)CN(C)C)nc2[nH]ccc12 | -10.7% (inactive)

Structure (SMILES) | activity change, negative = inhibition
COCCOc1ccc2c(c1)ncn2-c1ccc2cccc(N3CCC(N)CC3)c2n1 | -89.9% (active)
C[C@]12CCC3c4ccc(OC(=O)c5ccccc5)cc4CCC3C1CC[C@@H]2O (some centres not stated) | -85.4% (active)
CCn1c(=O)n(C2=C(CO)CN(CC3CCCCCCC3)CC2)c2ccccc21 | 12.4% (inactive) and -0.696% (inactive)
CC1(C)SC2C(NC(=O)[C@H](NC(=O)N3CCNC3=O)c3ccccc3)C(=O)N2C1C(=O)O (some centres not stated) | 33.6% (inactive)
Nc1c(Br)cc(Br)cc1CNC1CCC(O)CC1 (configuration not stated) | 2.89% (inactive) and 3.02% (inactive)
CCOc1ccn(-c2ccc(F)cc2)c(=O)c1C(=O)Nc1ccc(Oc2ccnc(N)c2Cl)c(F)c1 | 0.966% (inactive)
C=CC(=O)Nc1ccccc1 | -0.419% (inactive)
CC[C@@]1(O)C(=O)OCc2c1cc1n(c2=O)Cc2cc3c(CN(C)C)c(O)ccc3nc2-1 | -89.6% (active)
Cc1[nH]c2ccccc2c1CCNCc1ccc(/C=C/C(=O)NO)cc1 | -73.2% (active) and -76.5% (active)
CCCCCOc1ccc(-c2ccc(-c3ccc(C(=O)NC4CC(O)C(O)NC(=O)C5C(O)C(C)CN5C(=O)C(C(C)O)NC(=O)C(C(O)C(O)c5ccc(O)cc5)NC(=O)C5CC(O)CN5C(=O)C(C(C)O)NC4=O)cc3)cc2)cc1 (stereo not drawn) ({pTerphenylCO(4''-OnC5H11)}-[ξOrn(4,5-diOH)]T[Hyp][ξhTyr(βξ-OH,γξ-OH)]T[ξPro(3ξ-OH,4ξ-Me)]; lactam 1-C; configuration not given here) | -6.09% (inactive)
CO/N=C(\C(=O)N[C@@H]1C(=O)N2C(C(=O)O)=C(CSC(=O)c3ccco3)CS[C@H]12)c1csc(N)n1 | 17.6% (inactive) and -30.2% (inactive)
CC(C)CCCCC(=O)NC(CCN)C(=O)NC(C(=O)NC(CCN)C(=O)NC1CCNC(=O)C(C(C)O)NC(=O)C(CCN)NC(=O)C(CCN)NC(=O)[C@H](CC(C)C)NC(=O)[C@@H](CC(C)C)NC(=O)C(CCN)NC1=O)C(C)O (stereo partly drawn) ({Heptanoyl(6-Me)}-[ξDab][ξT][ξDab][ξDab][ξDab][dL]L[ξDab][ξDab][ξT]; lactam 4-C) | 5.64% (inactive)
COC(=O)C1=C(C)NC(C)=C(C(=O)OCCN(C)Cc2ccccc2)C1c1cccc([N+](=O)[O-])c1 (configuration not stated) | 31.7% (inactive) and 1.2% (inactive)
Cc1[nH]c(/C=C2/C(=O)Nc3ccc(F)cc32)c(C)c1C(=O)NC[C@H](O)CN1CCOCC1 | -69.2% (inactive)
COC(=O)Nc1nc2ccc(Sc3ccccc3)cc2[nH]1 | -42.3% (inactive) and -3.74% (inactive) and -73.8% (active)
C[C@H]1CN(C[C@H](Cc2ccccc2)C(=O)NCC(=O)O)CC[C@@]1(C)c1cccc(O)c1 | 4.96% (inactive)
CC(=O)O[C@H]1C[C@@H](O)C(C)(C)C2C[C@@H](OC(C)=O)[C@]3(C)C(CC[C@@]4(C)[C@H](c5ccoc5)OC(=O)C5OC543)[C@]21C (some centres not stated) | -2.36% (inactive)
O=C(O)CN1CCN(CC(=O)O)CCN(CC(=O)O)CCN(CC(=O)O)CC1 | 0.0247% (inactive)
CCCCCCCCCCCCCCCCCCOC[C@H](COP(=O)(O)OCC[N+](C)(C)C)OC | 5.04% (inactive)
Nc1nc2c(cnn2CCc2ccccc2)c2nc(-c3ccco3)nn12 | 16.9% (inactive) and 59.6% (inactive)
CN1CC(=O)N/C1=N/C(=O)Nc1cccc(Cl)c1 | 32.6% (inactive) and 26.4% (inactive)
